FECH inh: inhibitors of human ferrochelatase, primary screen, biochemical, purified FECH, Ni-mesoporphyrin absorbance | AID 1671448, 2021 | Ferrochelatase, mitochondrial (Homo sapiens), P22830 | calls only at 10 µM (by protocol) | Ni-mesoporphyrin absorbance 550 nm | hit rate 3.3% among 20,000;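 active = enzyme reaction rate more than 3 SD below the solvent-only control wells on the same plate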;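 note: lower slope than DMSO wells means FECH inhibition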
Target sequence (P22830 whole entry, looked up): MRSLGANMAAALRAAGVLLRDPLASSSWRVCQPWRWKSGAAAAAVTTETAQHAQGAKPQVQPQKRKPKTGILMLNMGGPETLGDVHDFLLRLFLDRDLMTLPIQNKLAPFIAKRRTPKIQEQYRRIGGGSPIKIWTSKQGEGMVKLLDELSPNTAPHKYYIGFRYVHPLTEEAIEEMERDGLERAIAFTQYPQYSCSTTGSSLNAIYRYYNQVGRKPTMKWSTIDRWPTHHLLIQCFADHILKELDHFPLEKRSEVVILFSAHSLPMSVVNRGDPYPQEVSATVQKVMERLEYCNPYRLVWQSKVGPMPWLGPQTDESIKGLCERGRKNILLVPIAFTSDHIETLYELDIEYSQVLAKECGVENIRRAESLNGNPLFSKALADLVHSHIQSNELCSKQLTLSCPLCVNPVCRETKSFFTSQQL
Calls only; 0 = inactive; + = active, no number. Only a selection was taken, and hits are over-represented in it overall.

SMILES	FECH inh
CCN(CCNC(=O)C1CCN(c2ccc(-c3ccccc3)nn2)CC1)Cc1ccccc1	+
O=C(NCCc1ccccc1)N1CCCCC1CCn1ccnc1 (stereo not given)	0
CC(C)CCNC(=O)C1CCN(c2ccc(-c3ccccc3)nn2)CC1	0
Cc1ccc(-c2ccc(N3CCC(C(=O)NCCCN(C)Cc4ccccc4)CC3)nn2)cc1	0
O=c1cc(CNc2cccc(C(F)(F)F)c2)nc2nc(NCc3ccc(Cl)cc3)[nH]n12	0
Cc1ccc(C)c(NC(=O)N2CCN(CCn3c(C(F)(F)F)nc4cccnc43)CC2)c1	0
CCc1cc(C(C)NS(=O)(=O)NCc2ccccc2)on1 (stereo not given)	0
CC(=O)c1[nH]c(C)c(C(=O)N2CCCN(c3ccncc3)CC2)c1C	0
O=S(=O)(NCCn1c(-c2ccc(F)cc2)nc2cccnc21)c1cccs1	0
CCOc1ccccc1-c1nc(Cn2c(=O)c3cnc(C)nc3n(C)c2=O)c(C)o1	0
CCc1cccc(NC(=O)CCC(=O)NCc2ncc[nH]2)c1	0
O=C(NCCCN1CCN(c2ccccc2)CC1)c1ccc(CN2C(=O)CCn3nccc32)cc1	0
CCOc1ccc(-c2cc(C(=O)NCc3ccc(S(N)(=O)=O)cc3)no2)cc1	+
CCc1c(C)nc2ncnn2c1Sc1ccc(NC(=O)c2ccc(F)cc2)cc1	0
Cc1ccc(CNC(=O)c2nc3ccccc3n(C)c2=O)cc1	+
NS(=O)(=O)c1ccc(NC(=O)c2cc(-c3ccc(Cl)cc3)on2)cc1	+
NS(=O)(=O)c1ccc(NC(=O)c2nn(-c3cccc(Cl)c3)ccc2=O)cc1	0
CCOc1ccc(S(=O)(=O)N2CCN(c3nc(C)cc(N4CCCC4)n3)CC2)cc1	0
Cc1ccc(NC(=O)c2ccc(=O)n(Cc3cccc(C)c3)c2)cc1	0
O=C(NC1CCC(n2cnnc2)CC1)c1ccc(Cn2ccnc2)o1 (stereo not given)	0
Cc1nc2nc(C3CC3)[nH]n2c(=O)c1NC(=O)Nc1ccc(Cl)cc1	0
CN(C)CC1(O)CCCN(C(=O)c2ccc(C(F)(F)F)[nH]c2=O)C1 (stereo not given)	0
CN1CCN(c2nc(Nc3ccc(Cl)cc3)c3cnn(-c4ccccc4)c3n2)CC1	+
COc1cccc(NC(=O)Nc2c(C)nc3nc(C)[nH]n3c2=O)c1	0
CCc1c(C)nc2ncnn2c1Sc1ccc(NC(=O)c2ccc(Cl)cc2)cc1	0
SMILES	FECH inh
CCCN(Cc1cccc(Cl)c1)C(=O)c1cnc(CC)nc1	0
COc1ccc(C(=O)N(Cc2nc3nc(C)cc(C)n3n2)c2ccccc2)cc1	0
CCCCC(=O)Nc1cc(NC(=O)c2csnn2)ccc1OC	0
Cn1c(=O)c(C(=O)NCc2ccc3c(c2)OCO3)nc2ccccc21	0
COc1cc(NC(=O)CSc2cc(Oc3cc(C)cc(C)c3)ncn2)cc(OC)c1	+
Cn1c(=O)c(C(=O)N2CCN(c3ccccc3F)CC2)nc2ccccc21	0
COc1ccc(-c2cc(C(=O)Nc3ccc(S(N)(=O)=O)cc3)no2)cc1	+
COc1ccccc1N1CCN(C(=O)CSCc2nc(-c3ccc(F)cc3)no2)CC1	0
CC(C)N1CCC(C(=O)NC(Cn2ccnc2)c2ccccc2)CC1 (stereo not given)	0
CCc1nc2nc(C)c(NC(=O)Nc3ccc(F)c(Cl)c3)c(=O)n2[nH]1	0
CSc1ccc(CNC(=O)COc2cc(C)nc(-c3ccc(C)cc3)n2)cc1	0
CC(C)CNc1nc(Nc2ccc(F)cc2)c2cnn(-c3ccccc3)c2n1	0
COc1ccc(Nc2nc(N3CCCCC3)nc3c2cnn3-c2ccccc2)cc1	0
COCCc1noc(CN2CC[C@H](CO)[C@H](O)C2)n1	0
CCCN(Cc1ccc(OC)cc1)C(=O)c1ccc(C(C)=O)s1	0
Cc1ccc(N(Cc2nc3nc(C)cc(C)n3n2)C(=O)c2ccc(C(C)(C)C)cc2)cc1	+
Cc1ccc(NC(=O)CNc2nccc(-c3ccc(C)nc3C)n2)c(F)c1	0
O=C(O)c1[nH]ncc1CN1CCN(c2nsc3ccccc23)CC1	0
COc1ccc(NC(=O)NCCn2c(-c3ccncc3)nc3cccnc32)cc1	0
Cc1ccc2cc(-c3noc(CCC(=O)N4CCCC(C)C4)n3)c(=O)[nH]c2c1 (stereo not given)	0
Cc1c[nH]c(Cn2cnc(-c3ccccc3)c2-c2cnn(C)c2)c(C)c1=O	0
CCN1CCN(C(=O)c2[nH]cnc2C(=O)NCC(C)(C)C)CC1	0
CCOc1ccc(Nc2nc(N3CCN(CCO)CC3)nc3c2cnn3-c2ccccc2)cc1	0
Cc1nn(C)c(C)c1C(C)NC(=O)c1cc(-n2cccn2)ccc1Cl (stereo not given)	0
CCc1ccccc1NC(=O)NCCn1c(-c2ccncc2)nc2cccnc21	0
SMILES	FECH inh
C1=CCC(c2cn(Cc3cnc4ccccc4c3)nn2)CC1 (stereo not given)	0
CCOc1ccc(N(Cc2nc3nc(C)cc(C)n3n2)C(=O)c2ccc(C)cc2)cc1	+
Clc1cccc(Nc2nc(NCCc3ccccc3)nc3c2cnn3-c2ccccc2)c1	0
CC(C)(C)NS(=O)(=O)c1cc(C(=O)N2CCCCC2)cs1	+
Cn1c(=O)n(Cc2ccccc2Cl)c(=O)c2cnc(-c3cccnc3)nc21	0
CCc1nc2nc(C)[nH]n2c(=O)c1NC(=O)Nc1cccc(Cl)c1	0
COc1ccc(NC(=O)CCCc2nc3cccnc3n2Cc2ccc(F)cc2)cc1OC	0
C=CCn1cc(CNC(C)C2=CCCCC2)c(C)n1 (stereo not given)	0
CCn1c(C2CCN(C(=O)c3cc(C(C)C)[nH]n3)CC2)n[nH]c1=O	0
CCC(=O)Nc1ccc(S(=O)(=O)NCCn2c(-c3ccc(C)cc3)nc3cccnc32)cc1	+
COc1nc2ccccc2cc1-c1csc(C(N)=O)c1	0
CCN(CCO)c1nc(Nc2ccc(Cl)cc2)c2cnn(-c3ccccc3)c2n1	0
CN1CCN2C[C@@H](NC(=O)C3=CC(=O)CC(C)(C)O3)C[C@H]2C1	0
COc1ccc(Cn2c(CNC(=O)Cc3cccc(C)c3)nc3cccnc32)cc1	0
CCOc1ccc(-c2ccnc(CC3CCN(C)CC3)n2)cc1C(=O)O	0
OCCN1CCN(c2nc(Nc3ccc(F)cc3)c3cnn(-c4ccccc4)c3n2)CC1	0
O=C(NC1CC1)C1CCN(c2ccc(-c3ccccc3)nn2)CC1	+
Cc1cc(-c2c(-c3ccccc3)ncn2Cc2n[nH]c(=O)c3ccccc23)n[nH]1	0
CC(C)CCNC(=O)NCCc1nc2cccnc2n1Cc1ccccc1	0
O=C(CCCN1CCC2(CC1)c1ccccc1CC2O)c1ccc(F)cc1 (stereo not given)	0
Cc1cc(C)n2c(SCc3cc(=O)n4oc(C)cc4n3)nnc2n1	0
Cc1cccn2c(CC(=O)NCCc3csc(-c4ccncc4)n3)cnc12	0
CCc1c(C(=O)N(C)CCn2ccnc2C)[nH]c2ccccc12	0
O=S(=O)(NCCc1csc(-c2ccncc2)n1)NCc1ccccc1	+
Cc1cccc(S(=O)(=O)N2CCN(Cc3nc4cccnc4n3-c3cccc(F)c3)CC2)c1	0
CSc1nc(NCC(=O)O)c(C#N)c(-c2ccc(C)cc2)n1	0
COc1ccccc1N1CCN(C(=O)CCc2nc(-c3cc4ccc(C)cc4[nH]c3=O)no2)CC1	+

Source: PubChem BioAssay
